# Data taken from PubChem BioAssay AID651640 (Broad Institute, 2012).
# The campaign covered roughly 350,000 compounds. About 6,000 (1.7%) were called active. Not shown: some 5% with an inconclusive outcome. This excerpt belongs to a sample that is enriched for actives. A number with no mark means an inactive call. Rule as the data show it: active = CPE inhibition above about 20% (passing the limit was not always enough); inconclusive = no clear call, values can overlap the other calls; tested in BHK-21 cells.
# Experiment: inhibitors of DENV2 cytopathic effect, primary screen, cell-based, plate reader, single concentration (AID 651640);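 also: 0% = median of neutral control wells and 100% = median of positive control wells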
# Settings: DENV2-infected cells, cytopathic effect rescue, at 9.99 µM, hits give high values
row,SMILES,CPE inhibition
1,COc1ccc(C(=O)N2C[C@@H]3[C@H](c4ccccc42)[C@H](CO)N3Cc2ccc3c(c2)OCO3)cc1,-6.95%
2,COCC(=O)N1[C@H](CO)[C@H](c2ccccc2C2=CCCCC2)[C@@H]1C#N,5.95%
3,CC(=O)N1[C@H](CN(CC2CCC2)C(=O)CN(C)C)[C@@H](c2ccccc2)[C@@H]1CO,-6.71%
4,COc1cccc(-c2ccc3n(c2=O)C[C@@H]2[C@@H](CO)[C@H](C(=O)NCC4CC4)N(C(=O)NC(C)C)[C@H]32)c1,13.2%
5,Cc1ccc(-c2ccc(CN3C(C(C)C)C(=O)N(Cc4cn(CCC5OCCCO5)nn4)CCS3(=O)=O)cc2)cc1 (stereo not drawn),102% (active)
6,C[C@@H]1CN([C@H](C)CO)C(=O)Cc2cc(NC(=O)Cc3ccccc3)ccc2O[C@H]1CN(C)S(=O)(=O)c1cccs1,1.69%
7,COc1ccc(S(=O)(=O)Nc2ccc3c(c2)CC(=O)N([C@H](C)CO)C[C@H](C)[C@@H](CN(C)C(=O)NC(C)C)O3)cc1,21.3% (active)
8,CNC[C@@H]1Oc2cc(C#Cc3ccc(F)cc3)ccc2S(=O)(=O)N([C@@H](C)CO)C[C@H]1C,7.09%
9,C[C@H](CO)N1C[C@H](C)[C@@H](CN(C)C(=O)c2ccccc2)OCCCC[C@H](C)Oc2ccc(NC(=O)c3ccccc3)cc2C1=O,13.1%
10,Cc1ccc(S(=O)(=O)Nc2ccc3c(c2)C(=O)N(C)[C@H]2CC[C@H](CC(=O)O)O[C@H]2CO3)cc1,4.91%
11,C[C@@H]1CN([C@H](C)CO)C(=O)c2cc(NC(=O)Cc3ccccc3)ccc2O[C@@H]1CN(C)CC1CCCCC1,-0.335%
12,C[C@@H]1CCCCO[C@H](CN(C)S(=O)(=O)c2cccs2)[C@H](C)CN([C@H](C)CO)C(=O)c2cc(NC(=O)c3ccccc3)ccc2O1,56.2% (active)
13,Cc1ccc(S(=O)(=O)N(C)C[C@H]2Oc3c(NS(=O)(=O)c4cccs4)cccc3C(=O)N([C@@H](C)CO)C[C@@H]2C)cc1,-0.283%
14,O=C(NCc1ccccc1)[C@@H]1CCCN1C(=O)[C@H]1CCCN1C(=O)c1cccc(Cl)c1,-9.03%
15,COc1ccc2c3c(n(C)c2c1)[C@H](CO)N(CC1CCCCC1)CC31CCN(Cc2nccs2)CC1,22.7% (active)
16,CC(C)CC#Cc1ccc2c(c1)O[C@H](CN(C)C(=O)CC1CC1)[C@@H](C)CN([C@@H](C)CO)S2(=O)=O,0.266%
17,Cc1noc(C)c1NC(=O)N(C)C[C@@H]1Oc2ccc(NC(=O)Nc3ccc4c(c3)OCO4)cc2CC(=O)N([C@H](C)CO)C[C@H]1C,9.34%
18,O=C(c1ccc(F)cc1)N1CC(=O)N2[C@H](CO)[C@H](c3ccc(-c4ccccc4F)cc3)[C@@H]2C1,7.8%
19,CN1c2ccc(-c3cccc(C#N)c3)cc2[C@@H]2[C@@H](CCN2C(=O)C2CCC2)[C@@H]1CO,-11%
20,CCCNC(=O)C1(C)CCCN(Cc2cccc(C(F)(F)F)c2)C1 (stereo not drawn),10.8%
21,O=C(C1CCCC1)N1[C@@H](CO)[C@@H](c2ccccc2)C12CN(Cc1ccc(F)cc1)C2,-1.84%
22,COC(=O)[C@]1(Cc2ccccc2)NC=C(C(=O)c2ccccc2)[C@@H]1c1cccc(OC)c1,-11.9%
23,CCC(=O)Nc1ccc2c(c1)C(=O)N(C)C[C@H](OC)[C@H](C)CN(C(=O)c1ccccc1F)[C@@H](C)CO2,23.7% (active)

row,SMILES,CPE inhibition
1,CO[C@@H]1CN(C)C(=O)c2cc(NC(=O)c3ccccc3)ccc2OC[C@H](C)N(C(=O)CN(C)C)C[C@H]1C,-4.5%
2,COc1ccc(NC(=S)Nc2ccc(S(N)(=O)=O)cc2)c(C)c1,5.31%
3,CCS(=O)(=O)N1CC2(CN(Cc3cc(F)ccc3F)[C@@H](CO)c3c2c2ccc(OC)cc2n3C)C1,-8.85%
4,CCCCNc1c(-c2ccc(OC)c(Sc3ccc(OC)cc3)c2)nc2ccc(Cl)cn12,30.7% (active)
5,CCC(=O)N(C)C[C@H]1Oc2ncc(C#C[C@@H](C)O)cc2C(=O)N([C@@H](C)CO)C[C@H]1C,9.17%
6,C[C@@H]1CN([C@@H](C)CO)C(=O)c2cccc(NS(=O)(=O)c3cccs3)c2O[C@H]1CN(C)Cc1ccncc1,-4.19%
7,C/C=C/c1ccc([C@@H]2[C@H](CO)N(CC3CCCC3)C23CN(C(=O)CC)C3)cc1,2.47%
8,CC1(C)CN(CCc2ccccc2)C(=O)[C@H]1CC(=O)Nc1ccc(Br)cc1,0.989%
9,O=C(c1cnc(Cl)c(Cl)c1)N1CCN(S(=O)(=O)c2ccc(F)cc2)CC1,1.53%
10,COc1ccccc1S(=O)(=O)N[C@@H]1C=C[C@H](CC(=O)NCc2cccc(F)c2)O[C@H]1CO,41.8% (active)
11,CNC[C@@H]1OCCCC[C@H](C)Oc2ccc(NC(=O)Nc3ccc(OC)cc3)cc2C(=O)N([C@H](C)CO)C[C@@H]1C,7.49%
12,O=C(N/N=C/c1ccccn1)c1ccc(S(=O)(=O)N2CCCCCC2)cc1,0.844%
13,CCS(=O)(=O)N1CC2(CN(C(=O)c3ccc(F)cc3)[C@H](CO)c3c2c2ccc(OC)cc2n3C)C1,21.9% (active)
14,CCC(CO)Oc1cc(NC(=O)c2cccc3ccccc23)c2ncn(C(C)C)c2c1 (stereo not drawn),-11.1%
15,CCC(=O)N1CCCCN2[C@H](C1)[C@@H](c1ccc(/C=C/c3ccccc3)cc1)[C@@H]2CO,-4.84%
16,CN(C)CC(=O)N1[C@@H](CO)[C@H](c2ccccc2)C12CN(C(=O)c1cccc(F)c1)C2,49.2% (active)
17,COc1ccc(-c2ccc([C@@H]3[C@@H](CO)N4CCCCN(C(=O)NC(C)C)C[C@H]34)cc2)cc1,63.6% (active)
18,CO[C@H]1CN(C)C(=O)c2ccc(NC(=O)c3cc(C)on3)cc2OC[C@@H](C)NC[C@@H]1C,-4.45%
19,CCCC(=O)N1CC2(C1)CN(C(=O)COC)[C@@H](CO)c1c2c2ccc(OC)cc2n1C,10.6%
20,C[C@@H]1CN([C@@H](C)CO)C(=O)c2cccc(NC(=O)c3ccc(-c4nccs4)cc3)c2O[C@H]1CN(C)Cc1ccc(Cl)c(Cl)c1,-8.98%
21,O=C(C[C@H]1CC[C@@H]2[C@H](COC[C@H](O)CN2S(=O)(=O)c2ccc(F)cc2)O1)NCCN1CCCCC1,-7.98%
22,C[C@H](CO)N1C[C@H](C)[C@@H](CN(C)Cc2ccc(C(F)(F)F)cc2)Oc2ccc(NC(=O)Cn3cnnn3)cc2CC1=O,7.25%
23,OC[C@H]1[C@@H](c2ccc(/C=C/c3ccccc3)cc2)[C@H]2CN(Cc3cccnc3)CCCCN21,23.8% (active)

row,SMILES,CPE inhibition
1,COc1ccccc1C(=O)Nc1ccc2c(c1)OC[C@@H](C)NC[C@H](C)[C@@H](OC)CN(C)C2=O,-3.53%
2,O=C(Nc1nnc(-c2ccccc2)o1)c1cc(-c2cccs2)nc2ccccc12,-13.1%
3,CCCCN(C(C)=O)c1ccc2c(c1)C1CC2CCN1Cc1ccccc1 (stereo not drawn),42.3% (active)
4,N#C[C@@H]1[C@H](c2ccc(C#Cc3cccc(F)c3)cc2)[C@@H](CO)N1C(=O)C1CCCC1,3.79%
5,COCC(=O)Nc1ccc2c(c1)[C@@H]1C[C@H](CC(=O)NCc3ccc(Cl)cc3)O[C@H](CO)[C@@H]1O2,2.48%
6,CN(C)CC#Cc1ccc([C@H]2[C@H]3CN(C(=O)c4cccc(F)c4)CC(=O)N3[C@H]2CO)cc1,0.131%
7,O=C(C[C@H]1CC[C@H]2[C@@H](COC[C@H](O)CN2C(=O)Nc2ccc(Cl)cc2)O1)NCC1CC1,85.5% (active)
8,O=C(C[C@@H]1CC[C@H](NC(=O)Cc2ccccn2)[C@H](CO)O1)NCCc1ccncc1,1.65%
9,CC=Cc1ccc2n(c1=O)C[C@@H]1[C@@H](CO)[C@H](C(=O)NC3CCCC3)[C@H]2N1C(=O)c1cnccn1 (mixture of isomers),2.52%
10,C[C@@H]1CN([C@@H](C)CO)C(=O)Cc2cc(NC(=O)C3CCCCC3)ccc2O[C@@H]1CN(C)C(=O)Nc1ccc(C(F)(F)F)cc1,2.75%
11,Cc1cc(C)cc(NC(=O)NC2CCN(CC(=O)Nc3cccc(Cl)c3C)CC2)c1,-4.01%
12,Cc1ccc(S(=O)(=O)N(Cc2cccc([N+](=O)[O-])c2)C(=O)N2CCN(C)CC2)cc1,56.8% (active)
13,COc1ccc(-c2ccc3c(c2)[C@H]2[C@H](CCN2S(=O)(=O)c2ccccc2F)[C@H](CO)N3)cc1,-28.4%
14,C[C@H](O)C#Cc1ccc2c(c1)O[C@H](CN(C)Cc1ccccn1)[C@@H](C)CN([C@@H](C)CO)S2(=O)=O,3.01%
15,C[C@@H]1CN([C@H](C)CO)C(=O)c2cc(NC(=O)Nc3ccc(F)cc3)ccc2O[C@@H](C)CCCCO[C@H]1CN(C)Cc1ccc(Cl)c(Cl)c1,-2.33%
16,CCCC#Cc1cnc2c(c1)C(=O)N([C@H](C)CO)C[C@@H](C)[C@@H](CN(C)C(=O)C1CCOCC1)O2,-8.59%
17,COc1ccc2c3c([nH]c2c1)[C@H](CO)N(C(=O)Nc1ccc(F)cc1)CC31CCN(C(=O)Nc2c(C)noc2C)CC1,-3.75%
18,CCC(=O)N1CCCCN2[C@H](CO)[C@@H](c3ccc(-c4cccnc4)cc3)[C@H]2C1,-0.425%
19,C[C@H]1CN([C@@H](C)CO)C(=O)c2cc(NC(=O)C3CC3)ccc2O[C@@H]1CN(C)S(=O)(=O)c1cn(C)cn1,-4.92%
20,C[C@@H]1CN([C@H](C)CO)C(=O)c2cc(-c3ccc(C#N)cc3)cnc2O[C@@H]1CN(C)C(=O)Nc1ccccc1,-5.47%
21,C[C@@H]1CN([C@H](C)CO)C(=O)c2cc(NC(=O)C3CCCCC3)ccc2O[C@@H]1CN(C)CC1CCCCC1,22.8% (active)
22,Cc1noc(C)c1S(=O)(=O)Nc1ccc2c(c1)CC(=O)N([C@@H](C)CO)C[C@H](C)[C@H](CN(C)C(=O)Nc1ccccc1)O2,-4.97%
